Data on 65 molecules can be found in PubChem BioAssay AID540335 (Broad Institute, 2011).

Out of some 1,300 compounds screened, about 270 (21%) were called active.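 The calls were made as follows: active = dose-dependent rise or fall in viability, either side of zero, with half-maximal concentration at or below a set limit; inconclusive = flat curve at 30 to 70% viability loss, or poor fit; inactive = flat within 30% either way, or potency beyond limit.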 A selection follows. Results with a measured potency or affinity are listed apart.

This assay in a line: proliferation inhibition in MITF-low A375 cells – cell-based, cherry-pick samples, set 2, counter-screen for MITF modulator project, dose response (AID 540335).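 Also: A375 human melanoma cells which do not depend on MITF.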 The conditions noted are these: CellTiter-Glo ATP luminescence, 24 h; series mostly up to 35 µM.
`COc1cc(OC)cc(-c2oc(=O)c3cc(OC)c(OC)cc3c2C(F)(F)F)c1`: the molecule was classed as inactive.
With `CCN1CCN(c2ccc(Nc3ccnc4ccccc34)cc2)CC1` the entry was “inactive”; with `CCOc1ccc(NC(=O)Nc2cccc(C(=O)O)c2)cc1`, “inactive”.
For `O=C(Nc1nnc(Cc2ccccc2)s1)c1ccccc1`, the molecule was classed as inactive.
Next, `Cc1ccc(/C=N/Nc2ccc(C(=O)O)cc2)s1`: “inactive”.
Take `C/C(=N\NC(=O)C(c1ccccc1)c1ccccc1)c1ccccn1`: the outcome was inactive.
In the case of `O=C(c1ccc([N+](=O)[O-])s1)N1CCN(c2ccccn2)CC1`, the molecule was classed as inactive.
With `O=c1c2ccccc2cnn1CCOc1ccccc1` the entry was “inactive”; with `Cc1nc2ccccc2n1/N=C/c1ccc([N+](=O)[O-])s1`, “inactive”; with `CN(C)C1CCN(Cc2cc(COCc3ccccc3)c3cccnc3c2O)C1` (stereo not given), “inactive”.
With `CCCOCc1ccc(O)c2ncccc12` the entry was “inactive”; with `Cc1cc(C(C)(C)C)cc(C)c1Cn1c2[n+](c3ccc(C(F)(F)F)cc31)CCCCC2`, “inactive”.
Next, `Cc1ccc(-n2nnnc2CNC(=O)c2ccc([N+](=O)[O-])o2)cc1C`: “inactive”; `Cc1nc2nc(C)c(NS(=O)(=O)c3ccc4c(c3)CCCC4)c(=O)n2[nH]1`: “inactive”.
Take `CCCN(CCC)C1=CC(=[N+]2CCCC2)CC(C)(C)C1`: the molecule was called inactive.
Next, `CN(Cc1ccccc1)C1=CC(=[N+]2CCCC2)CC(C)(C)C1`: “inactive”; `CN(C)S(=O)(=O)c1ccc(-c2csc(N/N=C/c3ccco3)n2)cc1`: “inactive”; `CCOc1ccc(N/C=C/C(=O)c2ccc(OC)c(OC)c2)cc1`: “inactive”.
Regarding `COc1ccc(C(=O)N/N=C/c2cc(Br)ccc2O)cc1OC`, the call was inactive.
Consider `Cc1ccc(-c2n[nH]c(=O)c3ccccc23)cc1S(=O)(=O)NCC1CCCO1` (stereo not given), for which the call was inactive.
With `COc1ccc(C(=O)/C=C/C(=O)N(CC(=O)NC2CCCCC2)Cc2ccc(F)cc2)c(O)c1` the entry was “inactive”; with `COc1ccc(NC(=O)NC(=O)c2ccccc2)cc1`, “inactive”; with `COc1ccc(N/N=C/c2c(C(=O)O)ccc3ccccc23)cc1`, “inactive”.
Next, `N#CC(C#N)=C1C=CC=CN1/C(=C\c1ccco1)C(=O)c1ccc(Cl)cc1`: “inactive”; `COc1ccccc1-c1cc(C(F)(F)F)nc(S(C)(=O)=O)n1`: “inactive”; `Cc1ccc2c(C(=O)CCl)c(C)[nH]c2c1`: “inactive”.
Next, `COc1ccc(C(=O)C(CN2CCOCC2)c2ccccc2)cc1` (stereo not given): “inactive”.
In the case of `O=S(=O)(CC(CN1CCCCC1)N1CCCCC1)c1ccc2ccccc2c1` (stereo not given), the molecule was classed as inactive.
With `CC(NC(=O)C12CC3CC(CC(C3)C1)C2)C(=O)NN=Cc1ccc([N+](=O)[O-])o1` (stereo not given) the entry was “inactive”; with `COC1=C(c2ccccc2)C(=O)c2ccccc2C1=O`, “inactive”.
Next, `COc1ccc(-c2nc(-c3ccccc3OC)no2)cc1OC`: “inactive”; `CN1CCN(C2=C(NS(=O)(=O)c3cccs3)C(=O)c3ccccc3C2=O)CC1`: “inactive”; `COc1ccc2nc(C)cc(NCc3cccc(C(F)(F)F)c3)c2c1`: “inactive”.
With `O=C1C=CC(=C(c2ccc(O)cc2)c2ccc(O)cc2)C=C1` the entry was “inactive”; with `CC(C)(C)C(=O)/C(=C/c1ccncc1)n1cncn1`, “inactive”; with `O=C(Nc1ccc2oc(-c3cccnc3)nc2c1)c1ccc([N+](=O)[O-])o1`, “inactive”.
For `COc1ccccc1NC(=O)c1nc(S(=O)(=O)Cc2ccccc2)ncc1Cl`, the molecule was called inactive.
In the case of `CC(=O)Nc1ccc(NC(=O)c2nc(S(=O)(=O)Cc3ccccc3)ncc2Cl)cc1`, the molecule was called inactive.
With `Cc1ccc(C(=O)c2cccc(N)c2)cc1C` the entry was “inactive”; with `COc1cc(NC(=O)COc2cc(O)c3c(c2)OC(C)(C)CC3=O)cc(OC)c1OC`, “inactive”; with `O=C(CCl)Nc1cccc(S(=O)(=O)N2CCCCCC2)c1`, “inactive”.
Next, `Cc1cc(/C(N)=N/OC(=O)c2ccc(Cl)cc2)no1`: “inactive”.
With `CCCCN1CCc2c1nc1ccc(Br)cc1c2N` the entry was “inactive”; with `O=C(COC(=O)c1ccccc1C(=O)c1ccc(Cl)c([N+](=O)[O-])c1)NC1CC1`, “inactive”.
In the case of `CCOc1ccc(-c2ccc(SC)nn2)cc1`, the molecule was called inactive.
For the molecule `Cc1ccc(C(=O)N/N=C\c2ccc([N+](=O)[O-])s2)cn1`, the result was inactive.
Next, `CCN(CC)CCNC(=O)C1CCN(S(=O)(=O)c2c(C)noc2/C=C/c2ccccc2F)CC1`: “inactive”.
Next, `Cc1cc(C)cc(OCC(=O)N/N=C/c2ccc([N+](=O)[O-])o2)c1`: “inactive”; `N=c1n(CCN2CCCC2)c2ccccc2n1CC(O)c1ccc(Cl)c(Cl)c1` (stereo not given): “inactive”; `O=C(CNc1cccc2ccccc12)N/N=C/c1ccc([N+](=O)[O-])o1`: “inactive”.
For `Cc1ccccc1C(=O)N/N=C/c1ccc([N+](=O)[O-])s1`, the result was inactive.
For `Cc1cc2ncn(/N=C/c3ccc([N+](=O)[O-])o3)c2cc1C`, the molecule was classed as inactive.
Next, `O=C(N/N=C/c1ccc([N+](=O)[O-])o1)c1cc2ccccc2o1`: “inactive”; `CCOC(=O)CCc1ccc(NC(=O)/C=C/c2ccc([N+](=O)[O-])o2)cc1`: “inactive”; `CC1(C(=O)N/N=C/c2ccc([N+](=O)[O-])o2)CC1(Br)Br` (stereo not given): “inactive”.
In the case of `CC(C)n1cc(/C=C/c2cc[n+](C)cc2)c2ccccc21`, the result was inactive.
Next, `CCOc1ccc(-n2c(C)cc(C(=O)CCl)c2C)cc1`: “inactive”; `COc1ccc(-n2c(C)cc(C(=O)CCl)c2C)cc1`: “inactive”.
Regarding `O=C(Nc1ccc2nc3n(c(=O)c2c1)CCCCC3)c1cc([N+](=O)[O-])ccc1F`, the molecule was classed as inactive.
With `CCOC(=O)c1nnn(-c2ccc([N+](=O)[O-])cc2[N+](=O)[O-])c1C` the entry was “inactive”; with `Cc1ccc(NC(=O)CCl)cc1S(=O)(=O)N1CCCCCC1`, “inactive”.
With `O=C(Nc1ccc(-c2nc3ncccc3o2)cc1)c1ccc([N+](=O)[O-])o1` the entry was “inactive”.
For the molecule `CCN(CC)CCn1nc2c3c(cccc3c1=O)-c1ccccc1-2`, the call was inactive.
With `Cc1ccc(NC(=O)CN(C)C(=O)Cn2ncc(Cl)c(Cl)c2=O)cc1` the entry was “inactive”; with `COc1cc(C2C(C#N)=C(N)Oc3cc4c(cc32)OCO4)cc(OC)c1OC` (stereo not given), “inactive”.
